This passage reports cytotoxicity call results from the antibiotic and cytotoxicity screens of Wong et al. (2023).

The whole screen tested about 39,000 compounds, of which about 3,300 (8.5%) were called active. The entries come from a sample that favours actives as a whole.

This assay deals with HepG2. Put plainly: cytotoxicity call (relative viability < 0.9). The settings on record: 10 µM.
For the molecule `C[C@H](C(=O)N(C)C[C@@H]1OCc2ccccc2-c2c(n(C)c3ccccc23)C(=O)N([C@H](C)CO)C[C@H]1C)c1ccccc1`, the cytotoxicity call was “inactive”.

On to `Nc1ncnc2nc[nH]c12`, for which the cytotoxicity call is “inactive”. As for `O=C(C=Cc1ccc(O)cc1)c1ccccc1O`, the entry is “inactive”; as for `CC(OC1OCCN(C(C)c2nc(=O)[nH][nH]2)C1c1ccc(F)cc1)c1cc(C(F)(F)F)cc(C(F)(F)F)c1` (centres undefined), “active”; as for `C[C@H]1CN([C@@H](C)CO)C(=O)Cc2cc(NC(=O)Cc3cn(C)c4ccccc34)ccc2O[C@@H]1CN(C)Cc1ccc(C(=O)Nc2ccccc2N)cc1`, “inactive”. As to `C[C@@H]1CN([C@@H](C)CO)C(=O)c2cc(NC(=O)Nc3cccc4ccccc34)ccc2O[C@@H](C)CCCCO[C@@H]1CN(C)S(=O)(=O)c1ccc(F)cc1`, the cytotoxicity call is “inactive”. On to `C[C@@H]1CCCCO[C@@H](CN(C)C(=O)Nc2ccccc2)[C@H](C)CN([C@@H](C)CO)C(=O)c2cc(NC(=O)Cc3ccccc3)ccc2O1`, for which the cytotoxicity call was “inactive”. Turning to `COc1ccc(S(=O)(=O)N(C)C[C@H]2OCCCC[C@H](C)Oc3ccc(NC(=O)Nc4c(C)noc4C)cc3C(=O)N([C@H](C)CO)C[C@@H]2C)cc1`, the cytotoxicity call is “inactive”.

For `O=C(NO)c1cn(-c2cccc(C(=O)N3CCC4(CC3)C(=O)NCN4c3ccccc3)c2)nn1`, the cytotoxicity call was “active”. Take `CN1CCC(=C2c3ccccc3C=Cc3ccccc32)CC1.Cl`: the cytotoxicity call was “active”. To `C[C@H]1CN([C@@H](C)CO)C(=O)c2cccc(NC(=O)C3CCCCC3)c2O[C@H]1CN(C)Cc1ccc(Cl)c(Cl)c1` belongs “inactive”. For the molecule `Cn1c(Nc2ccc(C(F)(F)F)cc2)nc2cc(Oc3ccnc(-c4ncc(C(F)(F)F)[nH]4)c3)ccc21`, the cytotoxicity call was “active”. To `CC(C)NC(=O)Nc1cccc2c1O[C@@H](CN(C)Cc1ccc(Oc3ccccc3)cc1)[C@H](C)CN([C@H](C)CO)C2=O` belongs “inactive”. As for `Cc1noc(C)c1NC(=O)Nc1ccc2c(c1)C(=O)N([C@@H](C)CO)C[C@H](C)[C@@H](CN(C)Cc1ccc(Cl)c(Cl)c1)OCCCC[C@H](C)O2`, the entry is “inactive”; as for `CN1CCN(C(=O)C[C@H]2C[C@H]3c4cc(NS(=O)(=O)c5ccc(F)cc5)ccc4O[C@H]3[C@@H](CO)O2)CC1`, “inactive”; as for `C[C@H](CO)N1C[C@H](C)[C@@H](CN(C)C(=O)Nc2ccc(C(F)(F)F)cc2)Oc2ccc(NS(C)(=O)=O)cc2C1=O`, “inactive”. As for `COc1ccc(CCNC(=O)[C@@]2(Sc3ccc(C)cc3)CC(=O)N(Cc3ccccc3C(F)(F)F)[C@@H]2c2ccc(CO)cc2I)cc1`, the cytotoxicity call is “inactive”. To `C[C@@H]1CN([C@@H](C)CO)C(=O)c2cc(NC(=O)Nc3ccc(C(F)(F)F)cc3)ccc2O[C@@H](C)CCCCO[C@@H]1CN(C)Cc1ccc2c(c1)OCO2` belongs “inactive”; to `C[C@H]1CN([C@@H](C)CO)C(=O)c2cccc(NS(=O)(=O)c3ccc(Cl)cc3)c2O[C@H]1CN(C)C(=O)Nc1ccc(C(F)(F)F)cc1`, “inactive”.
